# Out of some 5,500 compounds screened, about 2,000 (36%) were called active. About 18% were inconclusive and are not listed. The list shows a part of the results. Values without a mark were called inactive. Cut-off read from the data, not from the text of the source: active = normalized growth mostly below about 0.91 (no sharp cut-off); inconclusive = no clear call, values can overlap the other calls; inactive = mostly above about 0.92.
# Experiment: chemical genetic growth profiling, strain panel (AID 1159580);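 note: tested at 20 µM; growth read once vehicle control cultures reached saturation at 30 °C; 1 = growth at the plate median or of vehicle wells; lower values mean less growth of the strain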
# Settings: growth OD
# [1] = S. cerevisiae deletion strains, locus YDL101C, strain DUN1, hits give low values
# [2] = S. cerevisiae deletion strains, locus YHR030C, strain SLT2, hits give low values
# [3] = S. cerevisiae deletion strains, locus YAL013W, strain DEP1, hits give low values
# [4] = S. cerevisiae deletion strains, locus YBR229C, strain ROT2, hits give low values
# [5] = S. cerevisiae deletion strains, locus YCL061C, strain MRC1, hits give low values
# [6] = S. cerevisiae deletion strains, locus YDR150W, strain NUM1, hits give low values
# [7] = S. cerevisiae deletion strains, locus YEL061C, strain CIN8, hits give low values
# [8] = S. cerevisiae deletion strains, locus YGR078C, strain PAC10, hits give low values
# [9] = S. cerevisiae deletion strains, locus YHR087W, strain rtc3, hits give low values
# [10] = S. cerevisiae deletion strains, locus YJL187C, strain SWE1, hits give low values
# [11] = S. cerevisiae deletion strains, locus YJR043C, strain POL32, hits give low values
# [12] = S. cerevisiae deletion strains, locus YJR075W, strain HOC1, hits give low values
# [13] = S. cerevisiae deletion strains, locus YLR039C, strain RIC1, hits give low values
# [14] = S. cerevisiae deletion strains, locus YLR058C, strain SHM2 (second series), hits give low values
# [15] = S. cerevisiae deletion strains, locus YLR085C, strain ARP6, hits give low values
# [16] = S. cerevisiae deletion strains, locus YLR262C, strain YPT6, hits give low values
# [17] = S. cerevisiae deletion strains, locus YML094W, strain GIM5, hits give low values
# [18] = S. cerevisiae deletion strains, locus YMR219W, strain ESC1, hits give low values
# [19] = S. cerevisiae deletion strains, locus YMR263W, strain SAP30, hits give low values
# [20] = S. cerevisiae deletion strains, locus YNL153C, strain GIM3, hits give low values
# [21] = S. cerevisiae deletion strains, locus YNL298W, strain CLA4 (second series), hits give low values
# [22] = S. cerevisiae deletion strains, locus YNL322C, strain KRE1, hits give low values
# [23] = S. cerevisiae deletion strains, locus YNR030W, strain Alg12, hits give low values
# [24] = S. cerevisiae deletion strains, locus YOL006C, strain TOP1, hits give low values
# [25] = S. cerevisiae deletion strains, locus YPL055C, strain LGE1, hits give low values
# [26] = S. cerevisiae deletion strains, locus YPL241C, strain CIN2, hits give low values
# [27] = S. cerevisiae deletion strains, locus YPR135W, strain CTF4, hits give low values
# [28] = S. cerevisiae strains, strain wild type, hits give low values
compound,measurement,setting,value
CC(=O)c1ccc(Sc2ccccc2)c([N+](=O)[O-])c1,normalized growth,"S. cerevisiae deletion strains, locus YAR019C, strain CDC15, hits give low values",0.877 (active)
same,normalized growth,"S. cerevisiae deletion strains, locus YBL105C, strain PKC1, hits give low values",0.878 (active)
same,normalized growth,"S. cerevisiae deletion strains, locus YBR135W, strain CKS1, hits give low values",0.864 (active)
same,normalized growth,"S. cerevisiae deletion strains, locus YBR136W, strain MEC1, hits give low values",0.874 (active)
same,normalized growth,"S. cerevisiae deletion strains, locus YBR160W, strain CDC28, hits give low values",0.876 (active)
same,normalized growth,"S. cerevisiae deletion strains, locus YDL017W, strain CDC7, hits give low values",0.879 (active)
same,normalized growth,"S. cerevisiae deletion strains, locus YDL028C, strain MPS1, hits give low values",0.885 (active)
same,normalized growth,[1],0.873 (active)
same,normalized growth,"S. cerevisiae deletion strains, locus YDL108W, strain KIN28, hits give low values",0.876 (active)
same,normalized growth,"S. cerevisiae deletion strains, locus YDL132W, strain cdc53, hits give low values",0.87 (active)
same,normalized growth,"S. cerevisiae deletion strains, locus YDL214C, strain PRR2, hits give low values",0.792
same,normalized growth,"S. cerevisiae deletion strains, locus YDR052C, strain DBF4, hits give low values",0.898 (active)
same,normalized growth,"S. cerevisiae deletion strains, locus YDR054C, strain cdc34, hits give low values",0.845 (active)
same,normalized growth,"S. cerevisiae deletion strains, locus YDR226W, strain ADK1, hits give low values",0.857 (active)
same,normalized growth,"S. cerevisiae deletion strains, locus YDR477W, strain SNF1, hits give low values",0.788
same,normalized growth,"S. cerevisiae deletion strains, locus YER123W, strain YCK3, hits give low values",0.799
same,normalized growth,"S. cerevisiae deletion strains, locus YER133W, strain GLC7, hits give low values",0.874
same,normalized growth,"S. cerevisiae deletion strains, locus YFL009W, strain cdc4, hits give low values",0.868 (active)
same,normalized growth,"S. cerevisiae deletion strains, locus YFL029C, strain CAK1, hits give low values",0.87 (active)
same,normalized growth,"S. cerevisiae deletion strains, locus YFR003C, strain YPI1, hits give low values",0.874 (active)
same,normalized growth,"S. cerevisiae deletion strains, locus YFR019W, strain FAB1, hits give low values",0.88
same,normalized growth,"S. cerevisiae deletion strains, locus YFR028C, strain CDC14, hits give low values",0.865 (active)
same,normalized growth,"S. cerevisiae deletion strains, locus YGR040W, strain KSS1, hits give low values",0.78
same,normalized growth,"S. cerevisiae deletion strains, locus YGR052W, strain FMP48, hits give low values",0.784
same,normalized growth,"S. cerevisiae deletion strains, locus YGR092W, strain DBF2, hits give low values",0.387 (active)
same,normalized growth,[2],0.75 (active)
same,normalized growth,"S. cerevisiae deletion strains, locus YHR079C, strain IRE1, hits give low values",0.813
same,normalized growth,"S. cerevisiae deletion strains, locus YHR082C, strain KSP1, hits give low values",0.859
same,normalized growth,"S. cerevisiae deletion strains, locus YHR205W, strain SCH9, hits give low values",0.773
same,normalized growth,"S. cerevisiae deletion strains, locus YIL147C, strain SLN1, hits give low values",0.875 (active)
same,normalized growth,"S. cerevisiae deletion strains, locus YJL095W, strain BCK1, hits give low values",0.756
same,normalized growth,"S. cerevisiae deletion strains, locus YJL128C, strain PBS2, hits give low values",0.778 (active)
same,normalized growth,"S. cerevisiae deletion strains, locus YJL157C, strain FAR1, hits give low values",0.818
same,normalized growth,"S. cerevisiae deletion strains, locus YJR016C, strain ILV3, hits give low values",0.882 (active)
same,normalized growth,"S. cerevisiae deletion strains, locus YJR066W, strain TOR1 (second series), hits give low values",0.823
same,normalized growth,"S. cerevisiae deletion strains, locus YJR066W, strain TOR1, hits give low values",0.811
same,normalized growth,"S. cerevisiae deletion strains, locus YKL048C, strain ELM1, hits give low values",0.753 (active)
same,normalized growth,"S. cerevisiae deletion strains, locus YKL067W, strain YNK1, hits give low values",0.788
same,normalized growth,"S. cerevisiae deletion strains, locus YKL101W, strain HSL1, hits give low values",0.753
same,normalized growth,"S. cerevisiae deletion strains, locus YKL193C, strain SDS22, hits give low values",0.869 (active)
same,normalized growth,"S. cerevisiae deletion strains, locus YKL203C, strain TOR2, hits give low values",0.814
same,normalized growth,"S. cerevisiae deletion strains, locus YLR113W, strain HOG1, hits give low values",0.698 (active)
same,normalized growth,"S. cerevisiae deletion strains, locus YLR133W, strain CKI1, hits give low values",0.79
same,normalized growth,"S. cerevisiae deletion strains, locus YLR403W, strain SFP1, hits give low values",0.756
same,normalized growth,"S. cerevisiae deletion strains, locus YML070W, strain DAK1, hits give low values",0.809
same,normalized growth,"S. cerevisiae deletion strains, locus YMR001C, strain CDC5, hits give low values",0.858 (active)
same,normalized growth,"S. cerevisiae deletion strains, locus YMR205C, strain PFK2 (second series), hits give low values",0.772
same,normalized growth,"S. cerevisiae deletion strains, locus YMR277W, strain FCP1, hits give low values",0.859 (active)
same,normalized growth,"S. cerevisiae deletion strains, locus YNL006W, strain LST8, hits give low values",0.855 (active)
same,normalized growth,"S. cerevisiae deletion strains, locus YNL020C, strain ARK1, hits give low values",0.803
same,normalized growth,"S. cerevisiae deletion strains, locus YNL161W, strain CBK1, hits give low values",0.869 (active)
same,normalized growth,"S. cerevisiae deletion strains, locus YNL183C, strain NPR1, hits give low values",0.798
same,normalized growth,"S. cerevisiae deletion strains, locus YNL207W, strain RIO2, hits give low values",0.861 (active)
same,normalized growth,"S. cerevisiae deletion strains, locus YNL222W, strain SSU72, hits give low values",0.876 (active)
same,normalized growth,"S. cerevisiae deletion strains, locus YNL307C, strain MCK1 (second series), hits give low values",0.772
same,normalized growth,"S. cerevisiae deletion strains, locus YOL078W, strain AVO1, hits give low values",0.861 (active)
same,normalized growth,"S. cerevisiae deletion strains, locus YOL136C, strain PFK27, hits give low values",0.772
same,normalized growth,"S. cerevisiae deletion strains, locus YOR061W, strain CKA2, hits give low values",0.815
same,normalized growth,"S. cerevisiae deletion strains, locus YOR119C, strain RIO1, hits give low values",0.835
same,normalized growth,"S. cerevisiae deletion strains, locus YOR231W, strain MKK1, hits give low values",0.788
same,normalized growth,"S. cerevisiae deletion strains, locus YOR329C, strain SCD5, hits give low values",0.881 (active)
same,normalized growth,"S. cerevisiae deletion strains, locus YPL031C, strain PHO85, hits give low values",0.785
same,normalized growth,"S. cerevisiae deletion strains, locus YPL153C, strain RAD53, hits give low values",0.79
same,normalized growth,"S. cerevisiae deletion strains, locus YPL204W, strain HRR25, hits give low values",0.773
same,normalized growth,"S. cerevisiae deletion strains, locus YPL209C, strain IPL1, hits give low values",0.872 (active)
same,normalized growth,"S. cerevisiae deletion strains, locus YPL256C, strain CLN2, hits give low values",0.782 (active)
same,normalized growth,"S. cerevisiae deletion strains, locus YPR025C, strain CCL1, hits give low values",0.884 (active)
same,normalized growth,"S. cerevisiae deletion strains, locus YPR106W, strain ISR1, hits give low values",0.866 (active)
same,normalized growth,"S. cerevisiae deletion strains, locus YPR111W, strain DBF20, hits give low values",0.838 (active)
same,normalized growth,"S. cerevisiae deletion strains, strain NNK1, hits give low values",0.853 (active)
same,normalized growth,"S. cerevisiae deletion strains, strain TSCII, hits give low values",0.86 (active)
O=[N+]([O-])c1cc(Cl)c(Sc2ccccc2)cc1Sc1ccccc1,normalized growth,[3],0.995
same,normalized growth,[4],0.999
same,normalized growth,[5],0.974
same,normalized growth,[1],1.01
same,normalized growth,[6],0.983
same,normalized growth,[7],0.998
same,normalized growth,[8],0.999
same,normalized growth,[2],0.922
same,normalized growth,[9],0.998
same,normalized growth,[10],1.03
same,normalized growth,[11],0.992
same,normalized growth,[12],0.994
same,normalized growth,[13],0.998
same,normalized growth,[14],0.992
same,normalized growth,[15],1.03
same,normalized growth,[16],0.909
same,normalized growth,[17],1.03
same,normalized growth,[18],1.01
same,normalized growth,[19],1.01
same,normalized growth,[20],0.993
same,normalized growth,[21],1.01
same,normalized growth,[22],1.01
same,normalized growth,[23],0.977
same,normalized growth,[24],0.998
same,normalized growth,[25],1.01
same,normalized growth,[26],1.01
same,normalized growth,[27],0.925
same,normalized growth,[28],1.01
CC(=O)c1ccc(Sc2ccccn2)c([N+](=O)[O-])c1,normalized growth,[3],0.996
same,normalized growth,[4],1
same,normalized growth,[5],1.02
same,normalized growth,[1],1.01
same,normalized growth,[6],0.985
same,normalized growth,[7],0.974
same,normalized growth,[8],0.986
same,normalized growth,[2],0.71
same,normalized growth,[9],1.01
same,normalized growth,[10],0.98
same,normalized growth,[11],1.01
same,normalized growth,[12],0.973
same,normalized growth,"S. cerevisiae deletion strains, locus YKL190W, strain CNB1, hits give low values",0.997
same,normalized growth,[13],0.849
same,normalized growth,[14],0.991
same,normalized growth,[15],0.835
same,normalized growth,[16],0.822
same,normalized growth,[17],0.983
same,normalized growth,[18],0.983
same,normalized growth,[19],0.993
same,normalized growth,"S. cerevisiae deletion strains, locus YMR307W, strain GAS1, hits give low values",1.04
same,normalized growth,"S. cerevisiae deletion strains, locus YNL128W, strain TEP1, hits give low values",0.967
same,normalized growth,[20],0.98
same,normalized growth,[21],0.934
same,normalized growth,[22],0.966
same,normalized growth,[23],0.99
same,normalized growth,[24],0.747
same,normalized growth,[25],0.976
same,normalized growth,[26],1.01
same,normalized growth,[27],0.927
same,normalized growth,[28],0.984
O=C(O)c1ccccc1Sc1c(C(=O)O)cc([N+](=O)[O-])cc1[N+](=O)[O-],normalized growth,[3],1.01
same,normalized growth,[4],1.01
same,normalized growth,[1],1.02
same,normalized growth,"S. cerevisiae deletion strains, locus YDL134C, strain PPH21, hits give low values",0.976
same,normalized growth,[6],0.988
same,normalized growth,[7],0.994
same,normalized growth,[8],1.01
same,normalized growth,[2],1.01
same,normalized growth,[9],0.993
same,normalized growth,[11],1
same,normalized growth,[12],1
same,normalized growth,[13],1
same,normalized growth,[14],0.994
same,normalized growth,[15],0.989
same,normalized growth,[16],0.984
same,normalized growth,[17],1.08
same,normalized growth,[18],1.01
same,normalized growth,[19],0.994
same,normalized growth,[20],1.03
same,normalized growth,[21],0.964
same,normalized growth,[22],1.02
same,normalized growth,[23],1.01
same,normalized growth,[25],1.02
same,normalized growth,[26],1.08
same,normalized growth,[27],1.09
